Compound activity as filed in PubChem BioAssay.
Luciferase inh: firefly luciferase inhibition; P08659; purified firefly luciferase, luminescence, 8 min; Potency, µM (series often up to 57.1 µM), hits mostly inhibitors; actives 2.2% (n = 72,000); AID 411; active = well fitted inhibition curve with a large enough effect; inconclusive = small, poorly fitted or top-dose-only effect; also: nearly all actives have a fitted effect of over 40% in size
Target sequence (P08659 whole entry, looked up): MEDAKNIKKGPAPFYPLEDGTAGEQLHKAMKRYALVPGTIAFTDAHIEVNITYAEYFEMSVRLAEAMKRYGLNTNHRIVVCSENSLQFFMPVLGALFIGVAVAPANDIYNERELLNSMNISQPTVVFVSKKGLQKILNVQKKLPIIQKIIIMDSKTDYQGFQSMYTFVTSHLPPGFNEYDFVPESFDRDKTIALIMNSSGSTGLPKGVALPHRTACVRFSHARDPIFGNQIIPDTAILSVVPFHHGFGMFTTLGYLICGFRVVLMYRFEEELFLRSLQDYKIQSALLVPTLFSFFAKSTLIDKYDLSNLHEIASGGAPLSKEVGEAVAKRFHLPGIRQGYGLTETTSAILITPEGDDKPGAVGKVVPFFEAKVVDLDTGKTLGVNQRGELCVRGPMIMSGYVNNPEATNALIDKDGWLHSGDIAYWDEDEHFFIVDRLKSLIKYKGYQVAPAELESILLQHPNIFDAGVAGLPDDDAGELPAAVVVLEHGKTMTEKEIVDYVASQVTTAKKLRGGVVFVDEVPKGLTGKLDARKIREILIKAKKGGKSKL
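Substrate buffer containing 10 uM ATP (pH 7.2 imidazole, Mg2+, KCl, detergent, BSA) is dispensed, compound pinned in, then luciferase/luciferin detector mix added. After 8 min at ambient temperature, light output is measured.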
Bst PK mod: modulators of Bacillus stearothermophilus pyruvate kinase | Potency, µM | AID 361 | purified pyruvate kinase, luminescence ATP production; ribose 5-phosphate activator present at AC10 | actives 1.2% (n = 51,000); in the data active = potency below about 11 µM; inconclusive = mostly about 12 µM to 25 µM;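 the screen sought inhibitors and activators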
A number is an active result; n = inactive; u = inconclusive; x = no result given; ! = repeats disagree; [ ] = remark or other dose. Hits are enriched below; roughly 2.5% of the tested compounds scored in any of these assays.

SMILES | Luciferase inh | Bst PK mod
O=C(NC1=NCCS1)c1ccc(OCC2CCCO2)cc1 (centres undefined) | 25µM | x
O=C(Nc1cnc2ccccc2c1)c1ccco1 | 20µM | n
O=C(O)/C=C\C(=O)Nc1ccccn1 | n[11.4 µM] | x
Cc1cnc(C(=O)Nc2cccc3cccnc23)cn1 | n | n
CCOC(=O)c1ccc(NC(=O)c2ccc(CN3CCOCC3)cc2)cc1 | n | n
c1ccc(Cn2nnnc2CN2CCN(c3ncccn3)CC2)cc1 | n | n
CCN1CCC[C@@H]1CNC(=O)c1c(O)c(Cl)cc(Cl)c1OC | n | x
O=C(Nc1cccnc1)c1ccc(NC(=O)c2ccco2)cc1 | n | n
CCOc1ccc(NC(N)=O)cc1 | n | n
Cc1ccn2cc(C(=O)Nc3ccc4c(c3)OCCO4)nc2c1 | 6.3µM | 7
COc1ccc(NC(=O)c2cc(-c3ccc(C)o3)nc3ccccc23)cc1OC | 2.5µM | 3.7
O=C(Cc1cccs1)N1CCN(c2ccccn2)CC1 | n | x
CCOc1ccc(NC(=O)c2oc3ccccc3c2NC(=O)CC)cc1 | n | 5.4
CCOc1ccc2nc(N3CCOCC3)nc(C)c2c1 | 16µM | n
O=C(Nc1ccc2c(c1)OCO2)c1cc(C2CC2)on1 | 7.9µM | x
C(=N\C(/N=C/c1ccco1)c1ccco1)/c1ccco1 | n | n
NC(=O)c1cnn2c(C(F)(F)F)cc(-c3ccc(F)cc3)nc12 | n | 2.7
O=C(OCCNC(=O)c1ccc2ccccc2n1)c1cccnc1 | n | x
CC(C)Cc1cc(-c2ccco2)c(C#N)c(N)n1 | n | x
COC(=O)c1ccc(C)c(NC(=O)c2nn(C)c(=O)c3ccccc23)c1 | n | n
CCOC(=O)COc1ccc(Oc2nc(C)cc(OC)n2)nn1 | n | n
Cc1cccc(-n2c(SCC(=O)Nc3nnc(C)s3)nnc2-c2ccoc2C)c1 | n | n
COc1cccc(-c2cc(C(=O)Nc3cc(C)on3)no2)c1 | n | n
O=c1cc(-c2ccccc2)oc2cc(O)cc(O)c12 | 13µM | x
COc1cc(NC(=O)C(C)C)ccc1NC(=O)c1ccco1 | 20µM | x
SMILES | Luciferase inh | Bst PK mod
Cc1nc(NCc2ccc3c(c2)OCO3)c2oc3ccccc3c2n1 | n | n
NC(=O)CSc1nc(N)c2c3c(sc2n1)CCCCC3 | 13µM | 11
COc1ccc(C2CC(C(F)(F)F)n3nc(C(=O)Nc4ccc5c(c4)OCO5)cc3N2)cc1 (centres undefined) | n | x
COc1ccc(NC(=O)c2ccco2)c(OC)c1 | n | n
Brc1ccc(-c2nnc(-c3ccccc3Br)o2)cc1 | 4µM | x
COc1ccc(OC)c(CN2CCN(C(=O)c3cccc4ccccc34)CC2)c1 | n | 7.4
O=C(Nc1scc(-c2ccccc2)c1C(=O)O)c1ccco1 | n | x
CCCOc1ccc(C2c3c(oc4cc(C)c(C)cc4c3=O)C(=O)N2CCCN(C)C)cc1OCC (centres undefined) | n | x
Cc1cc(C(=O)Nc2sc(C)c(-c3ccc(F)cc3)c2C(N)=O)no1 | 7.9µM | n
Cc1ccc(N2CC(C(=O)NC3=NCCS3)CC2=O)cc1 (centres undefined) | n | n
CCc1c(C)sc(NC(=O)c2ccco2)c1C(=O)N1CCCCC1 | n | n
CCOc1ccc(Nc2nc(NCCN3CCOCC3)nc(OC)n2)cc1 | n | 6.3
CCOc1ccccc1Nc1ccc(C(=O)O)cc1NC(C)=O | n | n
c1ccc(N2CCN(c3nc4cc5c(cc4s3)OCCO5)CC2)cc1 | n | n
Clc1ccc(-c2nnc(-c3ccccc3Cl)o2)cc1 | 13µM | x
Cc1ccc(NC(=O)c2cnn(-c3ccccc3)c2NC(=O)c2ccco2)cc1C | n | n
O=C(Nc1ccc(OC(F)(F)F)cc1)c1cnc2n(c1=O)CCS2 | n | x
CCN1CCC[C@H]1CNC(=O)c1c(O)c(Cl)cc(Cl)c1OC | 13µM | x
CCN(CC)c1cccc(OC2=NS(=O)(=O)c3ccccc32)c1 | n | x
CSc1cccc(NC(=O)c2ccco2)c1 | n | x
C=CCNC(=O)c1ccc(OC)cc1OC | n | n
O=C(CSc1nc2ccsc2c(=O)n1-c1ccccc1)N1CCCC1 | n | n
NC(N)=NC(N)=NCCc1ccccc1 | n | n
CCOC(=O)N1CCC(NC(=O)C2CCC(CNS(=O)(=O)c3ccc(OC)cc3)CC2)CC1 (centres undefined) | n | n
COc1ccccc1NS(=O)(=O)c1ccc(Cl)cc1 | n | n
SMILES | Luciferase inh | Bst PK mod
Cc1ccc(S(=O)(=O)N2CCCC(C(=O)NC3=NCCS3)C2)cc1 (centres undefined) | n | 6.3
CCCc1cc(C(=O)Nc2cccc(Cl)c2)no1 | 16µM | x
CCOc1ccc2c(O)csc2c1 | n | x
COc1cccc(C=Nc2ccc3c(c2)OCCO3)c1O | 4µM | u
CS(=O)(=O)N1CCN(C(=O)c2cc(-c3cccs3)nc3ccccc23)CC1 | n | x
CC(C)N1C(=O)CCC1C(=O)N1CCC(Cc2ccccc2)CC1 (centres undefined) | n | x
COc1ccccc1C(=O)N1CCCC1(C#N)c1ccccc1 (centres undefined) | n | n
CCc1nnc(NC(=O)CSc2nnc(Cc3ccccc3)n2-c2ccccc2)s1 | n | n
COc1ccc(S(=O)(=O)N2CCCC2C(=O)Nn2cnnc2)cc1 (centres undefined) | n | n
CCCc1cc(=O)[nH]c(NCc2ccc(Cl)cc2)n1 | n | n
Cn1c(CNc2ccc(Cl)cc2)nc2ccccc21 | 13µM | n
C/C(Cl)=C\Cn1c(NCCCn2ccnc2)nc2c1c(=O)n(C)c(=O)n2C | n | n
COc1ccc(CC(=O)Nc2ccc(S(=O)(=O)NCC3CCCO3)cc2)cc1 (centres undefined) | n | n
COC(=O)c1sc(NC(=O)c2cc3c(s2)CCCC3)nc1C | n | n
Cc1ccc(C)c(SCC(=O)Nc2nnc(-c3ccccc3)o2)c1 | n | 3.1
CCc1ccccc1NC(=O)c1cnc2scc(C)n2c1=O | n | x
COc1ccc(N2CC(C(=O)NC3CC(C)(C)NC(C)(C)C3)CC2=O)cc1 (centres undefined) | n | x
CCC(c1nnc(SCC(=O)Nc2nnc(-c3ccccc3)o2)o1)N(C)C (centres undefined) | n | n
Cc1nc(N)sc1-c1csc(Nc2ccccn2)n1 | 13µM | x
COc1ccc(NC(=O)c2cc(C(C)C)on2)cc1OC | n | x
CC(=O)c1ccc(NC(=O)c2noc3c2CCCCC3)cc1 | u | n
CCOC(=O)c1ccc(Nc2cc(C)nc(N3CCOCC3)n2)cc1 | n | 1.5
CCOC(=O)c1sc2ccc(S(=O)(=O)N3CCCCC3)cc2c1N | n | n
CCOC(=O)N1CCC(NS(=O)(=O)c2cc3c(cc2Cl)NC(=O)CO3)CC1 | n | n
O=C(NCCN1CCCCC1)Nc1ccc(F)c(Cl)c1 | n | n
SMILES | Luciferase inh | Bst PK mod
CC(C)c1cc(C(F)(F)F)n2nc(C(=O)Nc3ccc4c(c3)OCO4)cc2n1 | 20µM | x
Oc1ccc(N2CCN(C(c3cccnc3)c3nnnn3Cc3ccccc3)CC2)cc1 (centres undefined) | n | n
CC(CCc1ccccc1)NCC(O)c1ccc(O)c(C(N)=O)c1 (centres undefined) | n | n
CN(C)c1ccc(N=Cc2ccco2)cc1 | 20µM | x
C=CCc1c(C)nc2c(C(=O)O)cnn2c1C | n | n
COC(=O)c1c(-c2cccnc2)csc1NC(=O)c1cc(C)on1 | 13µM | u
CC(C)c1cc(C(=O)Nc2ccc3c(c2)OCO3)no1 | 7.9µM | x
O=C(CN1CCN(c2ccccn2)CC1)Nc1ccc2ccccc2c1 | 40µM | n
CCCc1cc(C(=O)Nc2cccc(C(C)=O)c2)no1 | n | x
Cc1onc(-c2c(Cl)cccc2Cl)c1C(=O)Nc1ccc2c(c1)OCO2 | n | x
Cc1ccc(N2CN=c3s/c(=C\c4cccnc4)c(=O)n3C2)cc1 | n | n
Nc1nonc1-c1nc2ccccc2[nH]1 | n | x
Cc1noc(C)c1COC(=O)c1ccc(-c2nc3ccccc3s2)s1 | n | n
O=C(OCC(=O)c1cccs1)c1ccccc1 | 13µM | x
